Assay results from PubChem BioAssay (NCATS).
Records with an inconclusive call do not appear. Where a call stands in place of a potency, no number is given. Calls of active or inactive are those of the source. Calls come from the whole dose curve; as a rule, active = well fitted cell-killing curve with a large enough effect; inconclusive = small, poorly fitted or top-dose-only effect, or effect the other way; inactive = no such curve, though single readings can be large or run the other way. Positions of bridges follow the written chain, without caps; N, C: chain ends. Non-standard residues stand in square brackets, D forms with d. Residues, ends and D or L forms follow the SMILES beside them. ξ: configuration not given here. *: point of attachment. Octanoyl(6-Me) = CCC(C)CCCCC(=O)*; ξThr(3R) = C[C@@H](O)C(N)C(=O)O; dDab = NCC[C@@H](N)C(=O)O; Dab = NCC[C@H](N)C(=O)O

Test: Quantitative High-Throughput drug screen in 47 multiple myeloma cell lines against the NCATS MIPE library collection: KMS27_JCRB cell viability assay (AID 1918970); note: nearly all actives have a fitted effect of over 30% in size
Details: KMS27 myeloma cells, CellTiter-Glo ATP viability, 48 h; viability (% of DMSO): at 45.8 µM (top of the series)
Source text: PI: Beverly A. Mock Ph.D.
Laboratory of Cancer Biology and Genetics,
Center for Cancer Research, National Cancer Institute,
National Institute of Health, Bethesda, Maryland
Drug resistance and disease progression are common in multiple myeloma (MM) patients, underscoring the need for new therapeutic combinations. […] We hypothesized that effective combinations would reduce MYC expression and enhance p16 activity. […] These preclinical data identify potentially useful drug combinations for evaluation in drug-resistant MM and reveal potential mechanisms of combined drug sensitivity.
Described herein is the primary MIPE qHTS used to cherrypick compounds. Validated compounds were then further tested for potential synergistic activiy.
[1] Peat TJ, Gaikwad SM, Dubois W, Gyabaah-Kessie N, Zhang S, Gorjifard S, Phyo Z, Andres M, Hughitt VK, Simpson RM, Miller MA, Girvin AT, Taylor A, Williams D, D'Antonio N, Zhang Y, Rajagopalan A, Flietner E, Wilson K, Zhang X, Shinn P, Klumpp-Thomas C, McKnight C, Itkin Z, Chen L, Kazandijian D, Zhang J, Michalowski AM, Simmons JK, Keats J, Thomas CJ, Mock BA. Drug combinations identified by high-throughput screening promote cell cycle transition and upregulate Smad pathways in myeloma. […] Epub 2023 Jun 24. PMID: 37356470; PMCID: PMC10408729.
SEQUENCE No. (e.g., 1, 2, 3, etc.); […] (e.g., Cells, Incubation, Reagent, etc.); VALUE and DESCRIPTION.
1; Cells; 5 uL; white, solid bottom 1536-well Greiner assay plate.
2; Compounds; 23 nL; Kalypsis pin tool (Wako USA) equipped with a 1536-well pin head to transfer to the assay plates.
3; Incubation; 48 hours; 37C incubation.
4; Reagent;5uL; CellTiter Glo (Promega).
5; Detector; 425V; Luminescence; Viewlux PerkinElmer.
NOTES (numbers refer to Sequence numbers above)
1. The cell-based screening methods employed in this study were like those previously published. Briefly, the corresponding myeloma cell lines were screened in 1,536-well plates with 500 cells, 5-uL per well for inhibition of cell viability (assessed by measuring ATP levels with CellTiterGlo).
2. NCATS MIPE 4.0 library of approved and investigational drugs were added using the Kalypsis pin tool. Wells treated with DMSO only for 100% viability and media only wells for 0% viability were used as controls.
3. The assay plates were covered and incubated for 48 hours in a 37C, 5% CO2 incubator with controlled humidity.
4. After 48 hours, CellTilter-GloTM luminescent substrate mix (Promega) reagent was added to the assay plate and plates we incubated for 5 min at room temperature.
5. Signal was measured as median relative luminescence units on a ViewLux (PerkinElmer) multiplate reader.
[1] Heske CM, Davis MI, Baumgart JT, Wilson K, Gormally MV, Chen L, Zhang X, Ceribelli M, Duveau DY, Guha R, Ferrer M, Arnaldez FI, Ji J, Tran HL, Zhang Y, Mendoza A, Helman LJ, Thomas CJ. Matrix Screen Identifies Synergistic Combination of PARP Inhibitors and Nicotinamide Phosphoribosyltransferase (NAMPT) Inhibitors in Ewing Sarcoma. Clin Cancer Res. 2017 Dec 1;23(23):7301-7311. doi: 10.1158/1078-0432.CCR-17-1121. Epub 2017 Sep 12. PMID: 28899971; PMCID: PMC6636827.
Potency is the fitted concentration of half-maximal effect.

Row | Structure (SMILES) | Potency
1 | CC(=O)O[C@H]1C[C@@H]2CC[C@H]3[C@H]4C[C@H]([N+]5(C)CCCCC5)[C@@H](OC(C)=O)[C@@]4(C)CC[C@@H]3[C@@]2(C)C[C@H]1[N+]1(C)CCCCC1 | inactive
2 | O=C1NC(O)CCN1[C@@H]1O[C@H](CO)[C@H](O)[C@H]1O (stereo not given in full) | inactive
3 | CCOC(=O)N1CCN([N+]([O-])=NOc2ccc([N+](=O)[O-])cc2[N+](=O)[O-])CC1 | 4.18 µM (active)
4 | CCCCCCCCc1ccc(CCC(N)(CO)CO)cc1 | 6.62 µM (active)
5 | C[N+](C)([O-])CCNc1ccc(NCC[N+](C)(C)[O-])c2c1C(=O)c1c(O)ccc(O)c1C2=O | inactive
6 | CCCCCCCCCCCCCCCC(=O)OC[C@@H](NC(=O)C(Cl)Cl)[C@H](O)c1ccc([N+](=O)[O-])cc1 | inactive
7 | O=C(NNC(=O)c1ccc(CNS(=O)(=O)c2ccc(F)c(Cl)c2)cc1)c1ccccc1 | inactive
8 | Nc1nc(N)c2nc(-c3cccc(O)c3)c(-c3cccc(O)c3)nc2n1 | 4.18 µM (active)
9 | COc1cc(O)c2c(c1)C1OC1C[C@H](O)[C@H](O)C(=O)C=CC[C@H](C)OC2=O (stereo not given in full) | 7.43 µM (active)
10 | O=C1NCCc2[nH]c(-c3ccncc3)cc21 | 1.32 µM (active)
11 | FC(F)(F)c1ccc(Nc2nc3ccc(Oc4ccnc(-c5ncc(C(F)(F)F)[nH]5)c4)cc3[nH]2)cc1 | 23.5 µM (active)
12 | CC(C)(O)CC[C@@H](O)[C@](C)(O)[C@H]1CC[C@@]2(O)C3=CC(=O)[C@@H]4C[C@@H](O)[C@@H](O)C[C@]4(C)[C@@H]3CC[C@]12C | inactive
13 | CC(C)OC(=O)[C@H](C)N[P@](=O)(OC[C@H]1O[C@@H](n2ccc(=O)[nH]c2=O)[C@](C)(F)[C@H]1O)Oc1ccccc1 | inactive
14 | C[C@H](NC(=O)Cc1cc(F)cc(F)c1)C(=O)N[C@H](C(=O)OC(C)(C)C)c1ccccc1 | inactive
15 | CC(=O)SCC(Cc1ccccc1)C(=O)NCC(=O)OCc1ccccc1 (stereo not given) | 0.662 µM (active)
16 | CC1(C)[C@H](O[C@H]2O[C@H](C(=O)O)[C@@H](O)[C@H](O)[C@H]2O[C@@H]2O[C@H](C(=O)O)[C@@H](O)[C@H](O)[C@H]2O)CC[C@@]2(C)[C@H]1CC[C@]1(C)[C@H]2C(=O)C=C2[C@H]3C[C@@](C)(C(=O)O)CC[C@]3(C)CC[C@]21C | inactive
17 | N#Cc1c(C2CCNCC2)cc(-c2c(O)cccc2OCC2CC2)nc1N | 0.418 µM (active)
18 | C[C@H](NCc1ccc2c(c1)nc(NC(=O)c1ccc(-c3cn[nH]c3)s1)n2CCc1ccccc1)C(C)(C)C | 0.418 µM (active)
19 | CC1=C(C(=O)Nc2cc3cn[nH]c3cc2F)C(c2ccc(Cl)cc2F)N=C(c2ccnc(Cl)c2)N1 (stereo not given) | 29.6 µM (active)
20 | CCC(C)CCCCC(=O)N[C@@H](CCN)C(=O)NC(C(=O)N[C@H](CCN)C(=O)N[C@@H]1CCNC(=O)C([C@@H](C)O)NC(=O)[C@@H](CCN)NC(=O)[C@@H](CCN)NC(=O)[C@@H](CC(C)C)NC(=O)[C@H](Cc2ccccc2)NC(=O)[C@H](CCN)NC1=O)[C@@H](C)O (stereo partly drawn) ({Octanoyl(6-Me)}-[Dab][ξThr(3R)][dDab][dDab][Dab]F[dL][dDab][dDab][ξThr(3R)]; lactam 4-C) | inactive

Row | Structure (SMILES) | Potency
21 | Cc1nc(NC(=O)N2CCC[C@@H]2C(N)=O)sc1-c1ccnc(C(C)(C)C(F)(F)F)c1 | inactive
22 | COc1ccc(CCC(=O)c2c(O)cc(O[C@@H]3O[C@H](CO)[C@@H](O)[C@H](O)[C@@H]3O[C@@H]3O[C@@H](C)[C@H](O)[C@@H](O)[C@@H]3O)cc2O)cc1O | inactive
23 | CC(C=CC=C(C)C=CC1=C(C)CCCC1(C)C)=CC=CC=C(C)C=CC=C(C)C=CC1=C(C)CCCC1(C)C | 11.8 µM (active)
24 | OCCN1C[C@H](O)[C@@H](O)[C@H](O)[C@@H]1CO | inactive
25 | CN[C@@H]1C[C@H]2O[C@@](C)([C@H]1OC)n1c3ccccc3c3c4c(c5c6ccccc6n2c5c31)C(=O)N[C@H]4O | 0.148 µM (active)
26 | N#CC(=C(N)Sc1ccc(N)cc1)c1ccccc1C(F)(F)F | inactive
27 | C[C@@H]1CC[C@@]2(OC1)OC1CC3C4CC=C5CC(O)CCC5(C)C4CCC3(C)C1[C@@H]2C (stereo not given in full) | inactive
28 | C#C[C@]1(O)CC[C@@H]2[C@@H]3CCc4cc(O)ccc4[C@H]3CC[C@@]21C | 16.6 µM (active)
29 | CC(=O)[C@]1(O)Cc2c(O)c3c(c(O)c2[C@@H](O[C@H]2C[C@H](N)[C@@H](O)[C@H](C)O2)C1)C(=O)c1ccccc1C3=O | 1.18 µM (active)
30 | CC(C)(C)c1nc2c3cc[nH]c(=O)c3c3cc(F)ccc3c2[nH]1 | inactive
31 | COc1cc(C=CC(=O)CC(=O)C=Cc2ccc(O)c(OC)c2)ccc1O | 3.03 µM (active)
32 | CN(C)c1ccc2cc(C(=O)N[C@@H](CCCN=C(N)CCl)C(=O)NCc3ccccc3)ccc2c1 | 1.48 µM (active)
33 | C=C(C)[C@@H]1CC[C@]2(C)CC[C@]3(C)[C@H](CC[C@@H]4[C@@]5(C)CC[C@H](O)C(C)(C)[C@H]5CC[C@]43C)[C@@H]12 | inactive
34 | CCCNC(=O)[C@H]1O[C@H]1C(=O)N[C@H](C(=O)N1CCC[C@@H]1C(=O)OC)C(C)CC (stereo not given in full) | 5.9 µM (active)
35 | COC1=C(OC)C(=O)C(CC=C(C)CCC=C(C)CCC=C(C)CCC=C(C)CCC=C(C)CCC=C(C)CCC=C(C)CCC=C(C)CCC=C(C)CCC=C(C)C)=C(C)C1=O | inactive
36 | CN1C(C(=O)Nc2ccccn2)=C(O)c2sc(Cl)cc2S1(=O)=O | inactive
37 | C[C@H](NC(=O)C(C#N)=Cc1cccc(Br)n1)c1ccccc1 | 13.2 µM (active)
38 | CN[C@H]1[C@@H](O)[C@@H]2O[C@@H]3O[C@H](C)CC(=O)[C@]3(O)O[C@@H]2[C@@H](NC)[C@H]1O | 0.332 µM (active)
39 | CCc1ccc(C(=O)Nc2cc(CN3CCN(C)CC3)cc(C(F)(F)F)c2)cc1C#Cc1cnc2ccnn2c1 | 5.9 µM (active)
40 | COC(=O)[C@@H]1[C@H]2C[C@@H]3c4[nH]c5ccccc5c4CCN3C[C@@H]2CC[C@@H]1O | inactive
